# Compounds with a hit are over-represented: about 6.5% of the library has one in this group of screens.
# FMDV inh – High Throughput Screening for Foot and Mouth Disease Virus Antivirals; FMDV antiviral cell-based qHTS; Potency, µM (titrated, usually from 57.9 µM), without a hit: top-dose activity change, negative = inhibition, most hits filed as inhibitors; 1.2% of 410,000 active; AID 1159524, 2015; calls by dose curve; tested in HEK293T cells; further: read-out not given here; potency means the concentration at half of the fitted maximal effect; nearly all actives have a fitted effect of over 45% in size
# MARV entry inh – qHTS for inhibitors of binding or entry into cells for Marburg Virus. AID 540276, 2011. Marburg virus pseudotyped entry inhibition, cell reporter. 1.8% of 300,000 active. Potency, µM (titrated, usually from 37.8 µM), without a hit: at the highest dose activity change, negative = inhibition, hits mostly inhibitors; calls by dose curve; tested in HEK293 cells; further: potency means the concentration at half of the fitted maximal effect
# VACV mCherry inh – qHTS for Stage-Specific Inhibitors of Vaccinia Orthopoxvirus: mCherry Reporter Primary qHTS. Vaccinia virus mCherry reporter infection, fluorescence. Potency, µM (top dose mostly 36.5 µM), inactives show at the highest dose activity change, negative = inhibition, actives largely listed as inhibitors. 0.63% of 310,000 active; calls by dose curve; tested in A549 cells; further: potency means the concentration at half of the fitted maximal effect; nearly all actives have a fitted effect of over 35% in size
# Vaccinia Venus – qHTS for Stage-Specific Inhibitors of Vaccinia Orthopoxvirus: Venus Reporter Primary qHTS | Potency, µM (top dose mostly 36.5 µM), inactives show at the top dose activity change, negative = inhibition, most hits filed as inhibitors | AID 720580, 2013 | 0.46% of 330,000 active | Vaccinia virus Venus reporter expression, fluorescence; calls by dose curve; tested in A549 cells; further: potency means the concentration at half of the fitted maximal effect; nearly all actives have a fitted effect of over 30% in size
# LASV entry inh – qHTS for Inhibitors of binding or entry into cells for Lassa Virus; Potency, µM (top dose mostly 37.9 µM), without a hit: at the top dose activity change, negative = inhibition, actives largely listed as inhibitors; 1.2% of 300,000 active; Lassa virus pseudotype entry inhibition, cell reporter; calls by dose curve; tested in HEK293 cells; further: potency means the concentration at half of the fitted maximal effect; nearly all actives have a fitted effect of over 50% in size
# HCMV antiviral – qHTS Assay for inhibitors of the human cytomegalovirus (HCMV); HFF cells, HCMV-luciferase reporter, 72 h; stronger effect = lower value; activity change, negative = inhibition, % at 57.5 µM; 4.5% of 410,000 active; in the data active means activity change below about -60%; inconclusive means no clear call, values can overlap the other calls; inactive means above about -39%
#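 Steps: HFFs plated, 16 h 37C; compounds added; HCMV-luciferase added to MOI 1 PFU/cell; 72 h 37C; OneGlo reagent, 5 min room temperature; luminescence read, normalized to controls.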
# * = called active by the depositor; i = inactive; ? = inconclusive; · = no result given; + = active, no number; [ ] = dose if it differs, or a comment. On the % scale 0 is the no-effect control and ±100 the full control effect.
SMILES,FMDV inh,MARV entry inh,VACV mCherry inh,Vaccinia Venus,LASV entry inh,HCMV antiviral
O=C(c1ccccc1)C(CCc1ccccn1)CCc1ccccn1,40%,?,-15%,-7%,17%,-11
COC(=O)c1ccccc1NC(=O)Cn1c(=O)n(Cc2ccc(C(=O)NCc3ccc4c(c3)OCO4)cc2)c(=O)c2ccccc21,-25%,26%[46.1 µM],-2%,0%,?,-24
O=C(Nc1nonc1-c1ccc(Cl)cc1)c1ccccc1F,-25%,?,-16%,-18%,10%[46.1 µM],-68*
Cc1ccc(NC(=O)c2c(C)oc3ccc(O)c(CN4CCCCCC4)c23)c(C)c1,0%,3.5µM*,-14%[7.34 µM],-14%[7.34 µM],?,-65*
CCn1cc(/C=C(\NC(=O)c2cc(OC)c(OC)c(OC)c2)C(=O)NCCCn2ccnc2)c2ccccc21,-12%,?,2%,8%,9%[46.1 µM],-104*
Cc1nc2ccccc2c2c(N)c3ccccc3n12,-21%,-21%[46.1 µM],4%,-3%,-4%,-63*
COc1ccc(C(=O)Nc2ccc(Nc3ccccc3)cc2)cc1[N+](=O)[O-],35µM*,·,·,·,·,-18
CCOc1ccc2cc(C#N)c(SCC(=O)OCc3ccccc3)nc2c1,·,·,i,-20%,·,·
COc1ccc2c3c([nH]c2c1)[C@@H](CO)N(Cc1ccccc1)CC31CN(C(=O)Cc2ccccc2)C1,·,·,·,·,·,0
C=CC[n+]1c(/C=C2\C=Cc3cc(C)ccc3N2CC)ccc2ccccc21,?,4.1µM*,·,·,7.3µM*,-102*
COc1cc(OC)c2ccc(=O)oc2c1C(CCN1CCCC(C)C1)c1ccc(N(C)C)cc1 (stereo not given),-10%,·,-19%,-12%,·,-6
CCN(CC)c1ccc(CNS(=O)(=O)c2cc3c(cc2C)NC(=O)CO3)cc1,1%,·,-5%,-3%,-2%[46.1 µM],0
O=S(=O)(c1ccc(-c2ccccc2)cc1)N1CCCCC1,-6%,5%,-9%,3%,-14%,17
COc1c(F)c(F)cc2c(=O)c(C(=O)O)cn(C3CC3)c12,2%,?,-6%,-11%,17%,-61*
COc1cc(F)c(S(=O)(=O)Nc2c(C)n(C)n(-c3ccccc3)c2=O)cc1OC,-13%,·,-5%,-4%,0%[46.1 µM],8
Cc1ccc(S(=O)(=O)N(CC(=O)Nc2cccc(N(C)S(C)(=O)=O)c2)c2ccc(Cl)c(Cl)c2)cc1,·,16µM*,-22%,-27%,?,-11
COc1ccc(CC(=O)Nc2c(C(=O)Nc3ccc(F)cc3)oc3ccccc23)cc1OC,-12%,14%[46.1 µM],-3%,2%,13%[46.1 µM],-21
C(=C\c1nc(N2CCCC2)c2ccccc2n1)/c1ccccc1,?,7.1µM*,?,?,?,-72*
Cc1ccc(Cl)cc1NC(=O)NCc1ccccn1,27%,·,·,·,·,-24
CCCc1cc(=O)c2c(O)ccc(OC)c2o1,4%,7%,i,-4%,18%,24
Cc1[nH]n(C(N)=S)c(=O)c1N=Nc1cccc([N+](=O)[O-])c1C,0%,·,·,·,·,·
Cc1ccc(-c2noc(CCCC(=O)NC3CCCCC3)n2)cc1,?,?,-25%,-20%,-23%,-77*
CC[C@@H]1Cn2c(c3nc(-c4cc(Cl)cc(Cl)c4Cl)nc-3n(C)c2=O)N1,-21%,·,·,·,·,·
CCOc1ccc(OCCSc2nc3ccccc3[nH]2)cc1,·,-21%,-6%,-28%,-6%,-76*
Cc1ccc(C(=O)CN2/C(=C(\O)c3ccccc3)C(=O)c3ccccc3S2(=O)=O)c(C)c1,-8%,?,·,·,18µM*,·
SMILES,FMDV inh,MARV entry inh,VACV mCherry inh,Vaccinia Venus,LASV entry inh,HCMV antiviral
Clc1ccc(-c2nnc(NCCN3CCCC3)c3ccccc23)cc1,0.89µM*,·,·,·,·,-23
CCCCc1ccc(NC(=O)c2ccc3c(c2)CCN3S(=O)(=O)CC)cc1,-6%,1%[46.1 µM],?,?,?,-64*
Cn1ncc2c(N3CCN(c4ccc(Cl)c(Cl)c4)CC3)ncnc21,11µM*,18%[46.1 µM],-27%,-16%,3%,-27
CC(C)(C)C(=O)/C=c1\[nH]c(=O)/c(=C\c2ccc(F)cc2)s1,-24%,-18%[46.1 µM],·,11µM*,-9%,33
CCCCN(CC)CCCNC(=O)c1c(C)oc2ncnc(N3CCOCC3)c12,-5%,·,-15%,-18%,21%[46.1 µM],-66*
COc1ccc2[nH]c(C)c(CCNC(=S)Nc3cc(C)cc(C)c3)c2c1,-9%,33%,-20%,?,-16%,?
CCCC1CCC(c2ccc(C(=O)NN)cc2)CC1 (stereo not given),-19%,-19%,-6%,-5%,?,-79*
NCCCN(Cc1ccc(Cl)cc1)c1ccc(Br)cn1,·,·,-5%,-15%,·,·
Cc1ccc(S(=O)(=O)CCC(=O)Nc2ccc(Br)cc2C)cc1,-9%,·,-15%,-15%,-4%[46.1 µM],+
COc1ccccc1CNC(=O)C(Cc1c[nH]c2ccccc12)NC(=O)OCc1ccccc1 (stereo not given),-25%,?,-28%,-26%,4.5µM*,-8
Cc1cc(C)nc(-n2nc(C)c(Br)c2Nc2ccc(Br)cc2)n1,8%,-42%,·,·,-12%,-21
Cc1csc(SCC(=O)Nc2ccccc2C)n1,10%,?,-11%,-7%,0%,-16
CC[C@]12c3[nH]c4cc(-c5ccco5)ccc4c3CCN1C(=O)[C@@H](CC(=O)NCc1ccco1)C[C@@H]2C(=O)N1CCN(C(=O)c2ccco2)CC1,-12%,·,-18%,?,·,-19
COC(=O)c1c(C)nn(-c2ccc(OC(F)(F)F)cc2)c1-c1snnc1C,35µM*,?,-12%,-18%,?,-20
COC(=O)c1ccc(C(NC(=O)OCc2ccccc2)/C(F)=C/[C@@H](C)C(=O)NCc2ccc(-c3ccccc3)cc2)cc1 (stereo not given in full),3%,-14%,i,-8%,-16%,·
COc1ccc(Nc2nc(S(=O)(=O)c3ccc(C)cc3)c(Cl)s2)cc1,?,?,?,?,0%[46.1 µM],-94*
O=C(NCc1ccc(F)cc1)c1ccc(CSCc2cccc(Cl)c2)o1,-3%,·,-8%,5%,-15%[46.1 µM],2
COc1ccc(CC(=O)NCC(c2cccs2)S(=O)(=O)c2ccc(Cl)cc2)cc1 (stereo not given),-13%,·,-5%[7.34 µM],-5%[7.34 µM],?,?

# Screening results: PubChem BioAssay, National Center for Advancing Translational Sciences (NCATS)
